# Results published in PubChem BioAssay AID2284324 (EPA ToxCast).
# Inconclusive results are not listed. Active and inactive are the calls of the source. The calls were made as follows: active = hit-call score of the fitted dose curve at least 0.9, where 1 is the maximum; inconclusive = response in the unintended direction; inactive = score below 0.9.
# Test system: Japanese medaka Glucocorticoid Receptor (GR), gene 101170451
# Test: ATG_jmGR_EcoTox2: Attagene TRANS-FACTORIAL EcoTox-2 HepG2 Assay for Japanese medaka Glucocorticoid Receptor (GR)
# Method: ATG_EcoTox2 is a cell-based, multiplexed assay created by modifying the existing Attagene TRANS-FACTORIAL system to include a panel of nuclear receptors from some or all the following species: human (Homo sapiens), african clawed frog (Xenopus laevis), rainbow trout (Oncorhynchus mykiss), japanese medaka (Oryzias latipes), and zebrafish (Danio rerio). The ECOTOX2-FACTORIAL format uses HepG2, a human liver cell line, with measurements taken at 24 hours after chemical dosing in a 24-well plate. ATG_jmGR_EcoTox2 is one of 29 assay components calculated in the ATG_EcoTox2 assay. It is designed to make measurements of mRNA induction, a form of inducible reporter, as detected with fluorescence intensity signals by Reverse transcription polymerase chain reaction (RT-PCR) and Capillary electrophoresis technology.The assay endpoint ATG_jmGR_EcoTox2 was analyzed in the positive analysis fitting direction relative to DMSO as the negative control and baseline of activity. Using a type of inducible reporter, measures of mRNA for gain-of-signal activity can be used to understand the reporter gene at the transcription factor-level as they relate to the gene for glucocorticoid receptor. Furthermore, this assay endpoint can be referred to as a primary readout, because this assay has produced multiple assay endpoints where this one serves a reporter gene function. To generalize the intended target to other relatable targets, this assay endpoint is annotated to the nuclear receptor intended target family, where the subfamily is steroidal.
# Human liver HepG2 cells are transiently transfected with multiple reporter transcription units (MRTUs) in 6-well plates using FuGene 6 reagent (Roche; 3 ml FuGene/1 mg DNA). The MRTU constructs are regulated by a cis-regulating element (promoter). Each RTU expresses a GAL4-UAS that regulates the transcription of a nearby target reporter gene sequence. A major difference between the CIS and TRANS system is that in CIS activities of endogenous TFs are measured, whereas the TRANS assay evaluates changes in activities of exogenous, chimeric NR-Gal4 proteins. […] At the end of 24 hour incubation, total RNA was isolated using TriZol reagent (Invitrogen). The isolated RNA is then reverse-transcribed using oligo(dT) primer and Mo-MLV reverse transcriptase (Invitrogen) with DNAse I (Ambion) treatment for 30 min. The one-tenth of the produced cDNA was amplified by PCR using Taq DNA polymerase (Invitrogen) and two reporter sequence-specific primers. The PCR products were fluorescently labeled by primer extension with 6-arboxyfluorescein (6-FAM) 5'-labeled reporter sequence-specific primer (2 min at 95 C, 20 s at 68 C and 10 min at 72 C) and these products were digested with 5U of HpaI (New England Biolabs) for 2h at 37 C. The fragments were purified using Qiaquick PCR columns (Qiagen), analyzed on an ABI 3130xL genetic analyzer (Applied Biosystems) with peak positions identified by using a set of X-rhodamine (ROX)-labeled MapMarker1000 molecular weight standards (BioVentures). The raw capillary electrophoresis data was processed using Attagraph software (Attagene).
Structure (SMILES),outcome,AC50
Cc1cccc(Nc2cc(Cl)nc(SCC(=O)O)n2)c1C,inactive,
CC(C)(Oc1ccc(Cl)cc1)C(=O)O,inactive,
Cc1ccc(C)c(OCCCC(C)(C)C(=O)O)c1,inactive,
CC(C)OC(=O)C(C)(C)Oc1ccc(C(=O)c2ccc(Cl)cc2)cc1,inactive,
CC(C)(Oc1ccc(C2CC2(Cl)Cl)cc1)C(=O)O (stereo not drawn),inactive,
C[C@]12C=CC(=O)C=C1CC[C@@H]1[C@@H]2C(=O)C[C@@]2(C)[C@H]1CC[C@]2(O)C(=O)CO,inactive,
CC(C)(Oc1ccc(CCNC(=O)c2ccc(Cl)cc2)cc1)C(=O)O,inactive,
C[C@@H]1C[C@H]2[C@@H]3CCC4=CC(=O)C=C[C@]4(C)[C@@]3(F)[C@@H](O)C[C@]2(C)[C@@]1(O)C(=O)COP(=O)(O)O,,14.8 nM (active)
